Bfl-1 A1 inh = caspase 3/7 activation in MEF A1-2A-BIM cells, primary screen, A1 inhibitor project, cell-based, luminescence, HTS | AID 2462, 2010 | Caspase-Glo 3/7 luminescence, 3 h; percent of clofoctol response, vehicle zero | caspase activation, % (test concentration not listed) | actives 0.066% (n = 330,000);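 active = over half of replicate activation scores above 10%, or exactly half above 10 with the replicate mean above 10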
SUMO Mot1 rescue = yeast Mot1-301 growth rescue at high temperature, primary screen, SUMOylation pathway inhibitor project, S. cerevisiae, ATP luminescence, 38.5C; growth rescue, % at 18.8 µM; actives 1% (n = 320,000); S. cerevisiae Mot1-301 growth rescue; percent above DMSO median, 100 means doubled;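 active = every valid replicate shows activation above 250% relative to neutral control wells; inactive = the rest, any valid replicate at or below 250%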;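 note: OY570 slx delta 5 strain wells were the positive control but not used for scaling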
VLA-4 inh = inhibition in human VLA-4 binding assay, primary screen, VLA-4 allosteric modulator project, MLPCN library, flow cytometry, VLA-4 expressing cells; actives 0.2% (n = 330,000); ligand binding flow cytometry; AID 2557, 2010; inhibition, % (about 7 µM as worked out from the volumes in the protocol); Integrin alpha-4 (Homo sapiens), P13612; in the data active = inhibition above about 50%
Efflux pump mplx = inhibitors of Candida efflux pumps in yeast, primary screen, S. cerevisiae, Nile Red, multiplex | S. cerevisiae Candida pump triplex | inhibition, % at 10 µM | actives 0.44% (n = 330,000) | AID 485275, 2010;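 active = plate passing quality check with inhibition over a set limit, or well fluorescence over plate mean plus 4 SD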;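 note: Nile Red retained in pooled yeast measured as flow cytometry median fluorescence; 0% = buffer negative control and 100% = Enniatin B positive control; higher means more Nile Red kept so more efflux inhibition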
AHR activator = AHR activators, primary screen, cell-based, luminescence, luciferase reporter, human; activation, % at 5 µM; Aryl hydrocarbon receptor (Homo sapiens), P35869; actives 2.5% (n = 320,000); AHR-responsive luciferase reporter cells; in the data active = activation above about 47%;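 note: 0% = vehicle wells and 100% = reference agonist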
Target sequence (P35869 whole entry, looked up): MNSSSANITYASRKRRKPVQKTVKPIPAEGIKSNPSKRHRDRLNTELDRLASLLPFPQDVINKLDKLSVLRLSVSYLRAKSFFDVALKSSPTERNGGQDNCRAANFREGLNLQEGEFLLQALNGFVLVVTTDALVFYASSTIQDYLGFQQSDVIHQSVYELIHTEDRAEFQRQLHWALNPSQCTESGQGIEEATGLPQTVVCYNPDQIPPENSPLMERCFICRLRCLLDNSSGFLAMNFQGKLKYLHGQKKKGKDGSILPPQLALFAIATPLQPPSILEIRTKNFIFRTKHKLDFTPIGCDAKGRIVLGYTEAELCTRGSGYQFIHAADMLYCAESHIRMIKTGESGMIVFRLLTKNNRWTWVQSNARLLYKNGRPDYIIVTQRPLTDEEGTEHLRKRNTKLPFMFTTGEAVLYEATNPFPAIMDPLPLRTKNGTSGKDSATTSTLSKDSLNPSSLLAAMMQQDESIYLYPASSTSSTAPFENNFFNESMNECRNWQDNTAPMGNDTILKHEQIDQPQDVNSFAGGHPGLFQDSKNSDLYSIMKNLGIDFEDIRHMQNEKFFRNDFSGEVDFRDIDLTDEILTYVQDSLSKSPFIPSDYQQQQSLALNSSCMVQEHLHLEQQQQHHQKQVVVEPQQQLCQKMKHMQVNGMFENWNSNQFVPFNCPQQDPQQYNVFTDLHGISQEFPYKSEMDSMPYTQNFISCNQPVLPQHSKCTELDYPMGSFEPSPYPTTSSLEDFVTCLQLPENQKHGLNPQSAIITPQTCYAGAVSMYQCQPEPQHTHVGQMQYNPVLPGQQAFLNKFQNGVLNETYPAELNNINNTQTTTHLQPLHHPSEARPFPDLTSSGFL
ALR inh = inhibitors of human ALR sulfhydryl oxidase, primary screen, biochemical, H2O2 detection, HRP-luminol luminescence, single point | AID 485317, 2010 | purified ALR, DTT oxidation | actives 3.8% (n = 290,000) | FAD-linked sulfhydryl oxidase ALR (Homo sapiens), P55789 | inhibition, % (test concentration not listed);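 active = mean replicate inhibition above about 79%, with every replicate also reaching it, limit read from the data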
Yeast Mot1 SUMO = growth restoration of Mot1-301 yeast on galactose, dose response, SUMO pathway inhibitor project, whole organism, S. cerevisiae, ATP luminescence, cherry-picked samples; shares compounds with SUMO Mot1 rescue; S. cerevisiae Mot1-301 galactose growth, 24 h; -100 = growth of slx-deleted rescue strain; growth activity, percent, % at 42 µM; 2,300 tested, under 10 active; AID 493004, 2010;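 active = Signal drops as the depositor expects, and the fitted half-maximal dose is no more than ten times the top valid tested dose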;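 note: more negative values mean stronger growth rescue toward the control strain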
* marks the source's active call; other numbers are inactive results; . = no result shown; + = active, no number. The list is not random: actives were taken first. Their share in the collection is about 7.2%.

SMILES	Bfl-1 A1 inh	SUMO Mot1 rescue	VLA-4 inh	Efflux pump mplx	AHR activator	ALR inh	Yeast Mot1 SUMO
CCOc1ccc(C(=O)OCC(=O)N2CC(C)OC(C)C2)cc1OCC (centres undefined)	0	-10	8	0	-3	-2	.
NS(=O)(=O)c1ccc(CCNC(=O)c2ccc([N+](=O)[O-])s2)cc1	0	389*	-7	0	-1	-32	1
O=C(NCC(c1cccs1)N1CCOCC1)c1ccccc1NS(=O)(=O)c1cc([N+](=O)[O-])ccc1Cl (centres undefined)	0	504*	13	0	6	-24	-1
Cc1cc(C(F)F)n2ncc(C(=O)NCCc3ccc(Cl)cc3)c2n1	0	540*	2	0	-1	-8	0
COc1ccc(OC)c(NC(=O)CNC(=O)Cn2ccc3ccccc3c2=O)c1	1	503*	24	0	0	-10	0
CCOCCCNC(=S)N(CCN(C)C)Cc1cc2cc3c(cc2[nH]c1=O)OCCO3	1	-13	7	0	7	.	.
Cc1ccc(NC(=S)NNC(=O)c2ccc(N3CCOCC3)c([N+](=O)[O-])c2)cc1C	0	366*	27	0	-4	23	0
COc1cc2c(cc1OC)CN(C(=S)Nc1ccccc1Cl)CC2	0	-4	2	0	-6	.	.
O=C(/C=C/c1ccc(Cl)cc1Cl)Nc1cccc(S(=O)(=O)NC2=NCCCCC2)c1	0	547*	6	0	-7	-13	1
O=C(CSc1cccc[n+]1[O-])Nc1cc(S(=O)(=O)N2CCOCC2)ccc1N1CCOCC1	0	4	3	0	-1	-3	.
O=C1C(CCCNC(=S)NCc2ccccc2)NC(=S)N1Cc1ccccc1 (centres undefined)	0	-15	3	0	-1	2	.
NC(=O)CSc1oc(-c2ccco2)nc1S(=O)(=O)c1ccccc1	-1	12	3	0	2	-6	.
COc1ccc(NC(=O)c2cc(-c3ccc(OC)c(OC)c3)nc3ccccc23)c(OC)c1	0	-1	-4	0	9	-3	.
CC(C(N)=O)N1C(=O)c2cccc3cccc1c23 (centres undefined)	0	-16	4	0	-1	-19	.
CCN(CC)C(=O)Cn1c(=O)n(CCCC(=O)NCc2ccccc2)c(=O)c2sccc21	0	539*	6	0	-1	-5	1
CCOC(=O)C1=C(N)c2ccccc2CC1C1CCCC1 (centres undefined)	-1	552*	5	0	22	-6	0
Cc1sc(NC(=O)c2cccs2)nc1-c1ccccc1	1	5	-1	-1	29	2	.
COCC(=O)n1nc(-c2ccc(Cl)cc2)nc1NCc1ccc(F)cc1	1	539*	29	0	0	4	-1
O=C(Cn1cc(C(F)(F)F)cc(Cl)c1=O)Nc1cccc(S(=O)(=O)N2CCCCC2)c1	0	-8	0	0	0	-4	.
O=C(c1ccncc1)N(Cc1ccccc1)Cc1nc2ccccc2c(=O)[nH]1	0	414*	8	0	4	-3	0
COc1ccc(N2CCN(C(=O)CNC(=O)Cc3ccc(Cl)cc3)CC2)cc1	0	410*	11	0	-2	2	0
CC(C)(C)NC(=O)C(c1cccs1)N(Cc1cccs1)C(=O)c1ccc(CN2CCOCC2)o1 (centres undefined)	1	+	-2	0	6	3	0
CC(C)[C@H](NC(=O)c1ccccc1)C(=O)OCC(=O)Nc1sccc1C(N)=O	-1	-11	-4	0	0	52	.
CCn1c(O)c(/C=C2\C=Nc3ccccc32)sc1=Nc1ccccc1	0	70	-31	0	9	-16	.
C=CCN(Cc1cc(OC)ccc1OC)S(=O)(=O)N(C)C	0	-12	-6	0	8	11	.
SMILES	Bfl-1 A1 inh	SUMO Mot1 rescue	VLA-4 inh	Efflux pump mplx	AHR activator	ALR inh	Yeast Mot1 SUMO
COc1cccc(-n2c([S-])c(C(=O)Nc3ccc(C(F)(F)F)cc3)[n+]3ccccc23)c1	1	4	0	0	-3	-2	.
O=C(CCNC(=O)C1CCN(S(=O)(=O)c2ccc(F)cc2)CC1)NCc1ccccc1Cl	1	2	-3	0	0	-22	.
Cc1ccc(-c2csc(C3=C(O)CN(NC(=O)c4ccco4)C3=N)n2)cc1	0	375*	8	0	13	-6	0
Fc1ccc(-c2n[nH]c(=S)n2CC2CCCO2)cc1 (centres undefined)	-1	393*	1	0	0	-1	0
COCC(=O)n1nc(-c2ccccc2)nc1NCc1ccc(N(C)C)cc1	-1	862*	-4	0	24	23	0
CCCc1nnc(NC(=O)CCC(=O)NC2CCCC2)s1	0	-2	1	0	1	2	.
CCNC(=S)Nc1ccc(C)c(S(=O)(=O)Nc2ccccc2OC)c1	0	398*	-10	0	1	4	-1
CN(C#N)c1nc(Cl)nc(Nc2cccc(Cl)c2)n1	-1	597*	18	-3	33	15	0
CCOc1ccc2oc(C(=O)Nc3ccc(N4CCOCC4)cc3)c(C)c2c1	0	475	-3	0	-7	-11	.
NC(=O)c1c(NC(=O)c2cccs2)sc2c1CCCCCC2	0	-19	7	0	-3	-9	.
CC(C)CCNC(=O)Nc1ccc2c(c1)N(C)C(=O)CS2	1	+	7	0	47*	1	0
Cc1ccc(OC(C)C(=O)N(C)Cc2ccccc2)c([N+](=O)[O-])n1 (centres undefined)	1	0	-1	0	2	1	.
O=C(CCS(=O)(=O)c1ccc(Br)s1)NCc1ccccc1	1	737*	-4	0	5	2	-1
CCNC(=O)NC1c2ccccc2CSc2ccccc21 (centres undefined)	1	614*	5	0	0	-10	0
Cc1ccc(C)c(C(C)NC(=O)c2ccncc2)c1 (centres undefined)	2	752*	3	0	2	2	0
CSCC[C@H](NC(=O)CC(C)(C)C)c1nc2ccccc2[nH]1	0	422*	5	0	2	-9	1
O=[N+]([O-])c1ccc(NCCCNS(=O)(=O)c2ccccc2)cc1	0	-1	-1	0	2	-3	.

Bioassay records: PubChem, several laboratories
